Only a selection was taken, and hits are over-represented in it overall.
LmPK inhibitor = inhibitors of Leishmania mexicana pyruvate kinase | Potency, µM (series often up to 57.5 µM), inactives show at the top dose activity change, negative = inhibition, usual class: inhibitors | purified LmPK, Kinase-Glo ATP luminescence, 1 h | hit rate 0.37% among 290,000 | Q27686; note: potency is the fitted concentration of half-maximal effect; % is set by controls: 0 for no effect and ±100 for the full control effect
Target sequence (Q27686 whole entry, looked up): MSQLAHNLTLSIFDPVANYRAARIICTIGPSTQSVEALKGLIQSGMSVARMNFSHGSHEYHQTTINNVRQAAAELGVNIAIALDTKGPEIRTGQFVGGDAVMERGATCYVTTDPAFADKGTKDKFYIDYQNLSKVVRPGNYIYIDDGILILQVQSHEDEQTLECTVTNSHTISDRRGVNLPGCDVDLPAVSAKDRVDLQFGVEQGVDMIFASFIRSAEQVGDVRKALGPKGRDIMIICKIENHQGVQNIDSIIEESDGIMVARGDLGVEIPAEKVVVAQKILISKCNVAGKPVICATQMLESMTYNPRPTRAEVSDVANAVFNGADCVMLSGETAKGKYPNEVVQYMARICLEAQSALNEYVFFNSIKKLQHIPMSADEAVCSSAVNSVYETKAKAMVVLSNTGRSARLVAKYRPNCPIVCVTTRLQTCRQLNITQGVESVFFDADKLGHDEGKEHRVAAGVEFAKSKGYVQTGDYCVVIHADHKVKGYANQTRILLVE
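Pyruvate kinase activity monitored as ATP production (luciferase luminescence). Conditions: 0.1 nM enzyme, 0.5 mM PEP, 0.1 mM ADP, 1 h, RT; normalized against uninhibited and no-enzyme wells.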
Giardia FBPA inh = Giardia lamblia aldolase inhibition. Potency, µM (highest dose often 59.6 µM), for inactives: top-dose activity, negative = inhibition, hits mostly inhibitors. purified Giardia FBPA. hit rate 0.71% among 290,000; note: potency is the fitted concentration of half-maximal effect; % is set by controls: 0 for no effect and ±100 for the full control effect; nearly all actives have a fitted effect of over 55% in size
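40 nM FBPA preincubated 10 min at RT with compound (up to 57.5 uM final), then substrate plus GAPDH/TPI/NAD/arsenate coupling and diaphorase/resazurin added. Fluorescence read after 20 min at RT, 525/598 nm.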
Cycloheximide cs = affects cycloheximide protein synthesis inhibition readout, counter-screen. cell reporter, cycloheximide protein synthesis inhibition counterscreen. max response, %. hit rate 12% among 300,000. AID 2314; in the data active = max response mostly above about 13%, no sharp cut-off; inactive = mostly below about 14%; note: read at 38.3 µM for the half of the compounds with a filed dose; 0% is about no effect
TbPYK inhibitor = inhibitors of Trypanosoma brucei pyruvate kinase; TbPYK enzyme, Kinase-Glo Plus ATP luminescence, 45 min; Potency, µM (highest dose often 76.8 µM), for inactives: at the top dose activity, negative = inhibition, actives largely listed as inhibitors; hit rate 0.12% among 410,000; note: potency is the fitted concentration of half-maximal effect; % is set by controls: 0 for no effect and ±100 for the full control effect; nearly all actives have a fitted effect of over 50% in size
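Readout: single end-point luminescence (Kinase-Glo Plus, 10 min). Reaction conditions were TbPYK/substrate plus 130 uM ADP, 45 min at RT, pH 7.2 TEA buffer. No-enzyme wells served as controls, and data were normalized before concentration-response fitting.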
RE007 growth inh = less growth of the S. pombe RE007 Vpr strain | hit rate 0.21% among 360,000 | S. pombe RE007 Vpr strain, BacTiter-Glo ATP luminescence, 24 h | AID 651644 | Potency, µM (series often up to 92.2 µM), for inactives: at the top dose activity change, negative = less growth, hits mostly inhibitors; active = well fitted falling curve with a large enough effect; inconclusive = small, poorly fitted or top-dose-only effect; inactive = no such curve, though single readings can be large or run the other way; note: potency is the fitted concentration of half-maximal effect; % is set by controls: 0 for no effect and ±100 for the full control effect; nearly all actives have a fitted effect of over 50% in size
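Fission yeast RE007 carrying one integrated HIV-1 vpr copy, seeded at OD 0.01 in PMG+AL medium with 23 nL pinned compound. Grown 24 h at 30 degrees; viability read by BacTiter-Glo luminescence after 5 min.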
Shiga inhibitor = Shiga toxin inhibition; inhibition, % at 38.7 µM; Vero cells, Shiga toxin protein synthesis inhibition reporter; hit rate 9.2% among 290,000; in the data active = inhibition mostly above about 28%, no sharp cut-off; inactive = mostly below about 43%; note: 0% is about no effect
The depositor's hits bear a star; ? = inconclusive; . = no result given; [ ] = another dose, or the depositor's remark. Unless noted, calls come from the whole dose curve; as a rule, active = well fitted curve in the direction sought with a large enough effect; inconclusive = small, poorly fitted or top-dose-only effect, or another doubt; inactive = no such curve, though single readings can be large; an effect the other way counts as inactive or inconclusive.

SMILES	LmPK inhibitor	Giardia FBPA inh	Cycloheximide cs	TbPYK inhibitor	RE007 growth inh	Shiga inhibitor
Cc1ccc(NC(=O)CCNC(=O)c2ccc(Br)cc2)nc1	-10.2%	7.1%	17.9*	-9.5%	-0.6%	56.3*
Cn1c(NC(=O)C[n+]2cc(-c3ccc(Cl)c(Cl)c3)n3c2CCC3)cc(=O)n(C)c1=O	-0.9%	2.1%	-2.5	-1.1%	31.6µM*	-2.6
COC(=O)CCN1CCc2cc(N=Nc3ccc([N+](=O)[O-])cc3)ccc21	-22.5%	7.0%	39.1*	-18.1%	5.1%	87.9
Cc1c(Cl)cccc1NC(=S)Nc1ccccn1	-7.8%	-1.0%	-3.2	1.0%	-17.6%	7.0
O=C(Nc1ccncc1)C1CC1c1ccccc1 (configuration not stated)	1.2%	3.5%	2.2	-0.8%	1.1%	-8.6
CCn1cc(CN2CCc3c([nH]c4ccccc34)C2c2cccc(OC)c2OC)c(C)n1 (configuration not stated)	2.1%	-9.2%	1.2	1.4%	?	27.8
Cc1ccc(-c2nc(S(=O)(=O)c3ccc(Cl)cc3)c(N3CCCCC3)o2)cc1	.	.	.	7.6%	.	.
CC1CCC/C(=C\Nc2ccc(C(=O)O)c(O)c2)C1=O (configuration not stated)	-11.4%	-22.5%	38.0*	-12.5%	-0.1%	81.8*
CCNc1nc(N)nc(Oc2ccc(C(=O)OC)cc2)n1	-13.3%	7.7%	26.2*	-12.6%	13.7%	73.6*
Cc1c(C(=O)N(C)Cc2ccccc2)oc2c(Cl)cccc12	-1.0%	1.5%	-1.4	2.6%	-9.7%	-5.8
CCC(=O)OCC(=O)C1(OC(=O)CC)C(C)CC2C3CCC4=CC(=O)C=CC4(C)C3(Cl)C(O)CC21C (configuration not stated)	.	-1.7%	.	-8.6%	.	.
CC1=NN(c2nc(-c3ccc(C)cc3)cs2)C(=O)C1N=Nc1ccccc1O (configuration not stated)	-10.1%	9.5%	43.1*	-7.1%	0.0%	50.0*
Cc1cc(C(=O)OCn2nnc3ccccc3c2=O)c(C)n1-c1ccccc1	2.4%	6.4%	61.6*	-6.1%	6.9%	68.9*
CC1CCc2nc(NC(=O)Cc3cccs3)sc2C1 (configuration not stated)	-7.8%	-0.4%	47.8*	-11.4%	-25.2%	94.5*
COc1ccc(NC(=O)C2=C(C)Nc3nc(SCc4ccc(C)cc4C)nn3C2c2cccc(OC)c2OC)cc1 (configuration not stated)	.	.	.	-3.1%	.	.
O=C(OCc1nc2ccccc2s1)c1cc2ccccc2oc1=O	-0.9%	0.1%	34.0*	.	.	39.5*
CCCCOC(=O)Nc1nnc(C(C)C)s1	2.2%	1.0%	36.9*	3.2%	1.5%	118.8*
CCOC(=O)Cn1nc(-c2ccccc2)nc1-c1ccccc1	-1.1%	-4.6%	26.1*	-2.6%	-29.4%	27.3
COc1ccc(C2=Nc3ccccc3N(C(=O)c3ccc4ncccc4c3)C2C(=O)NC(C)(C)C)cc1 (configuration not stated)	.	.	.	.	-27.2%	.
O=C(Nc1ccccc1OC(F)F)c1ccc(F)cc1	-1.8%	1.1%	7.7	8.0%	-18.0%	12.4
O=C(Nc1ccc2c(c1)CCCN2C(=O)c1cccs1)c1cccc(F)c1	5.8%	0.9%	22.2*	-9.8%	-1.6%	47.0*
Cn1c(=O)[nH]c(=O)c2c1nc(CN1CCN(c3ccccc3F)CC1)n2Cc1ccc(F)cc1	.	.	.	2.8%	.	.
COc1ccc(Cl)cc1NC(=O)Cn1cc(C(=O)c2ccncc2)c(=O)c2cc(C)ccc21	.	.	.	-5.6%	.	.
Cc1ccc(NC(=O)Nc2ccc3c(c2)C(=O)OC3)cc1Cl	0.3%	6.2%	3.1	-1.7%	7.0%	-2.1
Cc1ccc2nc(Nc3ccccc3)c(/C=N/O)c(=O)n2c1	-0.9%	3.7%	-2.9	-9.8%	-1.7%	10.1
c1ccc2nc3c(nc2c1)OCC1CCCCN31 (configuration not stated)	-7.8%	4.3%	53.5*	0.3%	2.4%	107.9*
Cc1ccc(C)c(OCC(=O)Nc2nc3ccc([N+](=O)[O-])cc3s2)c1	0.5%	1.3%	-2.6	4.0%	3.9%	3.5
CCOc1cc(C(=O)Nc2ccon2)cc(OCC)c1OCC	0.3%	2.3%	2.0	6.5%	1.4%	29.2
CCc1ccc(C(C(=O)NCc2ccc(F)cc2)N(C(=O)c2csnn2)C2CC2)cc1 (configuration not stated)	3.2%	0.1%	7.0	0.2%	4.9%	-11.2
